# Records with an inconclusive call do not appear. Active and inactive are the calls of the source. Rule for the calls: active = hit-call score of the fitted dose curve at least 0.9, where 1 is the maximum; inconclusive = response in the unintended direction; inactive = score below 0.9.
# Tests used:
# [1] = ACEA_AR_agonist_AUC_viability: ACEA Biosciences xCELLigence Real-Time Cell Analysis on Androgen Receptor Agonism for Viability (AID 2283775);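 for AC50: viability read 80 hours after compound addition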
# Summary of the method: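 Viability endpoint from xCELLigence impedance in 22Rv1 prostate cells at 80 h. Eight-point series, 100 uM maximum final.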
# [2] = ACEA_AR_antagonist_AUC_viability: ACEA Biosciences xCELLigence Real-Time Cell Analysis on Androgen Receptor Antagonism for Viability (AID 2283776);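 note: area under impedance growth curve at 80 h after dosing as viability; hits lower the growth signal relative to DMSO meaning cytotoxicity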
# Summary of the method: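 22Rv1 human prostate cancer cells were seeded on electrode plates, monitored overnight, then exposed to eight 1:4 dilutions from 100 uM final. Impedance-based growth kinetics at 80 h gave an AUC viability endpoint normalized to DMSO.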
# [3] = ACEA_ER_AUC_viability: ACEA Biosciences xCELLigence Real-Time Cell Analysis on Estrogen Receptor Agonism for Viability (AID 2283782);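 note: hit means loss of impedance signal meaning reduced cell growth or viability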
# Summary of the method: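 Viability endpoint: reduced impedance area under the curve relative to DMSO, recorded by real-time electrode sensing over ~80 h of continuous exposure. Duplicate plates of T47D in hormone-depleted medium; eight concentrations, 1:4 dilutions, 100 uM maximum.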
# [4] = biological target: AR (gene 367) (UniProt P10275); experiment: ACEA_AR_agonist_80hr: ACEA Biosciences xCELLigence Real-Time Cell Analysis on Androgen Receptor Agonism for Proliferation (AID 2283783);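 note: hits increase impedance growth signal above DMSO baseline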
# Summary of the method: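 Eight concentrations, 1:4 serial dilution from a 100 uM final top, in biological duplicate. Impedance-based real-time growth of 22Rv1 cells after overnight baseline, recorded hourly and read at 80 hours. Controls: testosterone, MG132, assay media.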
# [5] = STM_H9_NormalizedViability: Cytotoxicity Assessment at 120 hours in the Stemina devTOX quickPredict H9 human embryonic stem cell (hESC)-based Assay (AID 2283784)
# Summary of the method: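 CellTiter-Fluor RFU, background-subtracted, expressed relative to 0.1% DMSO neutral control by plate. Pluripotent H9 cells; treatment with daily re-dosing. Plates carried 1uM methotrexate (positive) and 5 nM methotrexate (negative) references.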
# [6] = biological target: AR (gene 367) (UniProt P10275); experiment: ACEA_AR_antagonist_80hr: ACEA Biosciences xCELLigence Real-Time Cell Analysis on Androgen Receptor Antagonism for Proliferation (AID 2283787);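 note: hits lower the impedance growth signal relative to DMSO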
# Summary of the method: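 Impedance-based real-time growth of 22Rv1 prostate cells, read 80 h after dosing. Eight concentrations, 1:4 series, top 100 uM final (0.5% DMSO), n = 2; signal decrease scored against DMSO.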
# [7] = system: zebrafish Estrogen Receptor (ESR2B), gene 317733; experiment: ATG_zfER2b_XSP1: Attagene TRANS-FACTORIAL Multi-Species (XSP1) HepG2 Assay for zebrafish Estrogen Receptor (ESR2B) (AID 2283773)
# Summary of the method: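 Medium contained 3 nM 6-alpha-fluorotestosterone. Reporter mRNA induction by exogenous zebrafish ER2b-Gal4 chimera was read 24 h post-dose in transiently transfected HepG2 cells, using RT-PCR, fluorescent labelling, HpaI digestion and capillary electrophoresis.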
# [8] = system: frog Estrogen Receptor (ESR2), gene 100174814; experiment: ATG_frER2_XSP1: Attagene TRANS-FACTORIAL Multi-Species (XSP1) HepG2 Assay for frog Estrogen Receptor (ESR2) (AID 2283774)
# Summary of the method: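 Reporter mRNA from a multiplexed TRANS system, measured by RT-PCR with fluorescent labelling and capillary electrophoresis, 24 hours after chemical exposure. Human HepG2 liver cells carried exogenous frog ER-Gal4 chimera; medium included 3 nM 6-alpha-fluorotestosterone; increases versus DMSO analysed.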
# [9] = system: frog Estrogen Receptor (ESR1), gene 398734; experiment: ATG_frER1_XSP1: Attagene TRANS-FACTORIAL Multi-Species (XSP1) HepG2 Assay for frog Estrogen Receptor (ESR1) (AID 2283777)
# Summary of the method: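 HepG2 cells transiently transfected with GAL4-UAS reporter units and frog ER–Gal4 chimera were dosed for 24 h with 3 nM 6-alpha-fluorotestosterone present. Reporter mRNA was measured by RT-PCR and capillary electrophoresis; gain of signal fitted versus DMSO.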
# [10] = biological target: chicken Estrogen Receptor (ESR1), ESR1 (gene 396099) (UniProt P06212); experiment: ATG_chERa_XSP1: Attagene TRANS-FACTORIAL Multi-Species (XSP1) HepG2 Assay for chicken Estrogen Receptor (ESR1) (AID 2283779)
# Summary of the method: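 Trans-activation of an exogenous chicken ERα–Gal4 chimera read as reporter transcript (RT-PCR, fluorescent labeling, capillary electrophoresis) after 24 h compound exposure of transfected HepG2; medium held 3 nM 6-alpha-fluorotestosterone. Positive-direction fit against DMSO.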
# [11] = system: turtle Estrogen Receptor (ESR1), gene 101933533; experiment: ATG_trERa_XSP1: Attagene TRANS-FACTORIAL Multi-Species (XSP1) HepG2 Assay for turtle Estrogen Receptor (ESR1) (AID 2283781)
# Summary of the method: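 Transactivation measured 24 h post-dose as reporter mRNA (RT-PCR, fluorescent capillary electrophoresis) from an NR-Gal4 turtle ER construct in HepG2. Medium included 3 nM 6-alpha-fluorotestosterone; increase over DMSO fitted.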
# [12] = biological target: Estrogen receptor beta (Homo sapiens) (UniProt Q92731); experiment: ATG_hERb_XSP1: Attagene TRANS-FACTORIAL Multi-Species (XSP1) HepG2 Assay for human Estrogen Receptor (ESR2) (AID 2283788)
# Summary of the method: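 HepG2 cells transiently transfected with multiplexed GAL4-UAS reporter units carrying chimeric human ERβ-Gal4; 24 h compound exposure with 3 nM 6-alpha-fluorotestosterone present. Reporter mRNA quantified by RT-PCR, FAM labelling and capillary electrophoresis; gain-of-signal fitted versus DMSO.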
# [13] = ATG_M_06_XSP1: Attagene TRANS-FACTORIAL Multi-Species (XSP1) HepG2 Assay for M06 Transcription Factor (Internal Marker) (AID 2283790)
# Summary of the method: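 This background-control readout tracks M06 reporter mRNA, measured by RT-PCR and capillary electrophoresis. HepG2 cells transiently carrying the GAL4-UAS reporter panel were dosed for 24 h with 3 nM 6-alpha-fluorotestosterone added for partial AR stimulation; increases were scored relative to DMSO.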
# [14] = ATG_M_61_XSP1: Attagene TRANS-FACTORIAL Multi-Species (XSP1) HepG2 Assay for M61 Transcription Factor (Internal Marker) (AID 2283797)
# Summary of the method: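 Background-control readout: reporter transcripts measured by RT-PCR and capillary electrophoresis 24 h after dosing transiently transfected HepG2 multi-reporter cells, with 3 nM 6-alpha-fluorotestosterone present. Fitted in the positive direction relative to DMSO.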
# [15] = biological target: Peroxisome proliferator-activated receptor gamma (Homo sapiens) (UniProt P37231); experiment: ATG_hPPARg_XSP1: Attagene TRANS-FACTORIAL Multi-Species (XSP1) HepG2 Assay for human Peroxisome Proliferator-activated Receptor gamma (PPARg) (AID 2283800)
# Summary of the method: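 Reporter mRNA induction, measured by RT-PCR with capillary electrophoresis 24 h after dosing, scored as gain over DMSO. Transfected HepG2 cells express exogenous NR-Gal4 chimeras driving GAL4-UAS reporters; medium includes 3 nM 6-alpha-fluorotestosterone.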
# [16] = biological target: mouse Peroxisome Proliferator-activated Receptor gamma (PPARg), Pparg (gene 19016) (UniProt P37238); experiment: ATG_mPPARg_XSP1: Attagene TRANS-FACTORIAL Multi-Species (XSP1) HepG2 Assay for mouse Peroxisome Proliferator-activated Receptor gamma (PPARg) (AID 2283802)
# Summary of the method: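 Readout is reporter mRNA induction, measured by RT-PCR with 6-FAM labelling, HpaI digestion and capillary electrophoresis, 24 h post-dose relative to DMSO. Transient multi-reporter transfection of human HepG2 with mouse PPARg–GAL4 fusion; 3 nM 6-alpha-fluorotestosterone included.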
# [17] = biological target: Nuclear receptor subfamily 1 group I member 2 (Mus musculus) (UniProt O54915); experiment: ATG_mPXR_XSP1: Attagene TRANS-FACTORIAL Multi-Species (XSP1) HepG2 Assay for mouse Pregnane X Receptor (PXR) (AID 2283803)
# Summary of the method: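 Transiently transfected HepG2 cells expressing a receptor-Gal4 chimera drive a GAL4-UAS reporter; 3 nM 6-alpha-fluorotestosterone included. Reporter mRNA read 24 h post-dose by RT-PCR and capillary electrophoresis; gain of signal relative to DMSO.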
# Sequence of AR (gene 367) (P10275 whole entry, looked up): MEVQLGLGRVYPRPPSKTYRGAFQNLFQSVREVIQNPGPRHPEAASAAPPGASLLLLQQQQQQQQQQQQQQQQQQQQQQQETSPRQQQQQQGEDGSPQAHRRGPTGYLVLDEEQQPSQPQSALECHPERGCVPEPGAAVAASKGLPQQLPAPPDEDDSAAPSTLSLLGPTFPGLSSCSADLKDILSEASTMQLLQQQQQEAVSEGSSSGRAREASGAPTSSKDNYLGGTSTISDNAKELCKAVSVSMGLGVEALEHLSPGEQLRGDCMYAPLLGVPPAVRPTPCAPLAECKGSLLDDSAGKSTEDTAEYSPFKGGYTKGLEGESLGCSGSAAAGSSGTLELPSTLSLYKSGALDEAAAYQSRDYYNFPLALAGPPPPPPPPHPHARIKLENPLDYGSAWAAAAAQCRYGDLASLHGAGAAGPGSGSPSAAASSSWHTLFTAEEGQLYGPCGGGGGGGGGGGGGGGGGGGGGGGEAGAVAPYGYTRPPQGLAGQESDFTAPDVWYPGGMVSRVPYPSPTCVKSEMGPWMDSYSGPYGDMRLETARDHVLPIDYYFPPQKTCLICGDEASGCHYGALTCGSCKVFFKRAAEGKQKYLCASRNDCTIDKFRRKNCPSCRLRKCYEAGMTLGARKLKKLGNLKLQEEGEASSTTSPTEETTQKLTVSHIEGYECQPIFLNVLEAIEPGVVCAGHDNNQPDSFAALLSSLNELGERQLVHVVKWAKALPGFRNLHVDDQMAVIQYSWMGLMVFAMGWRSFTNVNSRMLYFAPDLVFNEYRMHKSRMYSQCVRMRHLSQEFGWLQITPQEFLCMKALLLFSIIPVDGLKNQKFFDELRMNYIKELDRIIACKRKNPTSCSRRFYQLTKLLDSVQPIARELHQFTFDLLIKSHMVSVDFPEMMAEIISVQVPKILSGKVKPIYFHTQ
# Sequence of Peroxisome proliferator-activated receptor gamma (Homo sapiens) (P37231 whole entry, looked up, the tested form may be a part): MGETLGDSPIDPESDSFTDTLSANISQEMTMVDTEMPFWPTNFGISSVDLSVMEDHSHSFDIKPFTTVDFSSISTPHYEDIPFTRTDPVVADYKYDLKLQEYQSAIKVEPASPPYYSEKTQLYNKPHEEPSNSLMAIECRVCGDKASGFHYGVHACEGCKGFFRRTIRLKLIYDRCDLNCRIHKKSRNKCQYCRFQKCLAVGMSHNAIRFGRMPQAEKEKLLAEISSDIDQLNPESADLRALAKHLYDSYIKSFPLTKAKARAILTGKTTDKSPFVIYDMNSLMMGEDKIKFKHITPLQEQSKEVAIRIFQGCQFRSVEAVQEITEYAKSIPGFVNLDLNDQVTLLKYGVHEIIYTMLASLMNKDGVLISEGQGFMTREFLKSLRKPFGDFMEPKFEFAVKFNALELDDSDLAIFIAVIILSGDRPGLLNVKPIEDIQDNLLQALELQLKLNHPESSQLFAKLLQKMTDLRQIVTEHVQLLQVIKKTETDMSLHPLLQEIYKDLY
# Sequence of Estrogen receptor beta (Homo sapiens) (Q92731 whole entry, looked up, the tested form may be a part): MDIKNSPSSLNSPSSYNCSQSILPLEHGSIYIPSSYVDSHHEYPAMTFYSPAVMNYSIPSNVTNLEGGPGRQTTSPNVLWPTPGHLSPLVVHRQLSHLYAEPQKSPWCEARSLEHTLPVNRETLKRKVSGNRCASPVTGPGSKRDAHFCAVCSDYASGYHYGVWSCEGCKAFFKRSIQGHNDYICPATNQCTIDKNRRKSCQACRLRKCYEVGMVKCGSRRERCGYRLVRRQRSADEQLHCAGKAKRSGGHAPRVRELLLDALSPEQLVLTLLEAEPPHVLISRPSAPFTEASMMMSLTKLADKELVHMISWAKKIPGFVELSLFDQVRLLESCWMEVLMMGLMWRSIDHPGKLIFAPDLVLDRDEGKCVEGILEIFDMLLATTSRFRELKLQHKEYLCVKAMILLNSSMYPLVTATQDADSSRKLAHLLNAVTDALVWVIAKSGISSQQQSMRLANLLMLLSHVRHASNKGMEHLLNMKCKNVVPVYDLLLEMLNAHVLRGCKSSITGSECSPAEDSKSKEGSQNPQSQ
# Sequence of chicken Estrogen Receptor (ESR1), ESR1 (gene 396099) (P06212 whole entry, looked up, the tested form may be a part): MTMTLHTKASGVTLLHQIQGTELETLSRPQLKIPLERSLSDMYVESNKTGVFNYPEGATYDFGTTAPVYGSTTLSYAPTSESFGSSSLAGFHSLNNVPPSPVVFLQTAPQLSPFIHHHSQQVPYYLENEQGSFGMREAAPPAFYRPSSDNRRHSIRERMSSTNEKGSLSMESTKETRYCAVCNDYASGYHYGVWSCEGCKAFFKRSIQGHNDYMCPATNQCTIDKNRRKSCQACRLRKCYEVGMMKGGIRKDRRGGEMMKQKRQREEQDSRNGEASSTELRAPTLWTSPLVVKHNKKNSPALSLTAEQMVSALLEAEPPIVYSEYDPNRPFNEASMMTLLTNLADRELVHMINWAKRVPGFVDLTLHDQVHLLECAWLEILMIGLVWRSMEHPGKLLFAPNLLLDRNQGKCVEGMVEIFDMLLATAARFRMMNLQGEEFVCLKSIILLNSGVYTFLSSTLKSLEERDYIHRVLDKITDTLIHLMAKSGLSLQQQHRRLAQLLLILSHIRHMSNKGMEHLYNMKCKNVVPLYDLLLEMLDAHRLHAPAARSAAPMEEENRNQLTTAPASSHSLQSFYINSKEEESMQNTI
# Sequence of mouse Peroxisome Proliferator-activated Receptor gamma (PPARg), Pparg (gene 19016) (P37238 whole entry, looked up, the tested form may be a part): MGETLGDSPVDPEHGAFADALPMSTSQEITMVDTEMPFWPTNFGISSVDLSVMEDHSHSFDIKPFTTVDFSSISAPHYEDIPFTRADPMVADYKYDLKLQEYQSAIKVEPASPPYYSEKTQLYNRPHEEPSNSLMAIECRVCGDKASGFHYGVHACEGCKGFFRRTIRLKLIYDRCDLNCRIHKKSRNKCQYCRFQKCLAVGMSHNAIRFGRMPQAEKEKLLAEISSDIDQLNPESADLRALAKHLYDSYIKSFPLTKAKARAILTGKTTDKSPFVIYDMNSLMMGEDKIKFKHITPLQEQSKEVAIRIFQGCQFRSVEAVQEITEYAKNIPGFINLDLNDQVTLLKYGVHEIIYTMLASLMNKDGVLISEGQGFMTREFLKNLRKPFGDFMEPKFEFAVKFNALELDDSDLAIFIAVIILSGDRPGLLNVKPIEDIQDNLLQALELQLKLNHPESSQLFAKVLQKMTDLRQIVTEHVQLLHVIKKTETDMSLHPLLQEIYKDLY
# Sequence of Nuclear receptor subfamily 1 group I member 2 (Mus musculus) (O54915 whole entry, looked up, the tested form may be a part): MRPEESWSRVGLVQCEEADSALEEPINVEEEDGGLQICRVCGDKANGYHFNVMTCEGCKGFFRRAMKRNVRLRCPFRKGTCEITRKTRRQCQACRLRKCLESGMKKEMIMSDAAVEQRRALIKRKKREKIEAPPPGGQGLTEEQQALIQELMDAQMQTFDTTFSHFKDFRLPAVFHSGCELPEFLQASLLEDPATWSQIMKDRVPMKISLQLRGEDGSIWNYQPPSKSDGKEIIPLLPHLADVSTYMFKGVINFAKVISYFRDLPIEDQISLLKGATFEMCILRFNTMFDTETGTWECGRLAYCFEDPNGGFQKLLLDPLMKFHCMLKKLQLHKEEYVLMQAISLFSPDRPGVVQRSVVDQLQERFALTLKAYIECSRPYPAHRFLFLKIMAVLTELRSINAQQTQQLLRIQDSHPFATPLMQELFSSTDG
compound,measurement,setting,value
CC(C)COC(=O)CCCCC(=O)OCC(C)C,outcome,[1],inactive
same,outcome,[2],inactive
same,outcome,[3],inactive
CCC(C)N(C)C(=O)c1cc2ccccc2c(-c2ccccc2Cl)n1 (stereo not drawn),AC50,[1],45.7 µM (active)
same,AC50,[2],40.9 µM (active)
same,outcome,[3],inactive
same,outcome,[4],inactive
same,outcome,[5],inactive
same,AC50,[6],46.4 µM (active)
COc1ccc(OC(F)(F)F)cc1CN[C@H]1CCCN[C@H]1c1ccccc1,AC50,[1],65.5 µM (active)
same,AC50,[2],67 µM (active)
same,AC50,[3],14.9 µM (active)
Cn1cnc2c1c(=O)[nH]c(=O)n2C,outcome,[1],inactive
same,outcome,[2],inactive
CC1=C(C)S(=O)(=O)CCS1(=O)=O,AC50,[1],82.6 µM (active)
same,AC50,[2],88.8 µM (active)
same,outcome,[3],inactive
same,outcome,[4],inactive
same,AC50,[6],79.6 µM (active)
COC(=O)[C@H]1[C@H]2C[C@@H]3c4[nH]c5cc(OC)ccc5c4CCN3C[C@H]2C[C@@H](OC(=O)c2cc(OC)c(OC)c(OC)c2)[C@@H]1OC,AC50,[1],42.2 µM (active)
same,AC50,[2],33 µM (active)
same,AC50,[3],60.5 µM (active)
same,outcome,[5],inactive
CC(=O)CC(c1ccccc1)c1c(O)c2ccccc2oc1=O (stereo not drawn),outcome,[1],inactive
same,outcome,[2],inactive
same,outcome,[3],inactive
same,outcome,[5],inactive
CCc1cc(C2=C(C(=O)O)N(c3ccccc3C(F)(F)F)S(=O)(=O)c3ccccc32)cc2c1OCO2,outcome,[1],inactive
same,AC50,[2],25 µM (active)
same,AC50,[3],15.8 µM (active)
CCCCOC(=O)CCCCC(=O)OCCCC,outcome,[1],inactive
same,outcome,[2],inactive
C=CCCCCCCCCCCCC,outcome,[1],inactive
same,outcome,[2],inactive
CC(=O)O[C@]1(C(C)=O)CC[C@H]2[C@@H]3C=C(Cl)C4=CC(=O)[C@@H]5C[C@@H]5[C@]4(C)[C@H]3CC[C@@]21C,AC50,[7],13.1 µM (active)
same,AC50,[8],18 µM (active)
same,AC50,[2],0.0607 µM (active)
same,AC50,[9],4.61 µM (active)
same,AC50,[10],5.26 µM (active)
same,AC50,[11],3.25 µM (active)
same,AC50,[12],8.21 µM (active)
same,outcome,[13],inactive
same,outcome,[14],inactive
same,outcome,[15],inactive
same,AC50,[16],20.2 µM (active)
same,AC50,[17],0.347 µM (active)
C/C=C/c1ccc(OC)cc1,outcome,[1],inactive
same,outcome,[2],inactive
same,outcome,[3],inactive
CCCCC(CC)COC(=O)CCCCCCCC(=O)OCC(CC)CCCC (stereo not drawn),outcome,[1],inactive
same,outcome,[2],inactive
CC(C)c1cccc(C(C)C)c1NC(=O)NS(=O)(=O)c1cc(C(C)(C)O)co1,AC50,[2],19 µM (active)
CCCC(=O)O,outcome,[2],inactive
CC(=O)OCC(COC(C)=O)OC(C)=O,outcome,[2],inactive
same,outcome,[3],inactive
COC(=O)CCCC(=O)OC,outcome,[2],inactive
O=C1NC(=O)C(c2ccccc2)(c2ccccc2)N1,AC50,[2],28.7 µM (active)
same,outcome,[3],inactive

# Reference: PubChem BioAssay (EPA / NIEHS)
